# Results: paper PMC7862700, “An all-to-all approach to the identification of sequence-specific readers for epigenetic DNA modifications on cytosine”
# Key:
# Test in all cases: DAPPL (digital affinity profiling via proximity ligation, sequencing); 10 mM Tris-HCl pH 7.5, 50 mM NaCl, 1 mM DTT, 4% glycerol, room temperature, 30 min; GST-TFs on glutathione beads, 16-mer random dsDNA library, 0.1% formaldehyde crosslink after washing; high values mean tight binding
# Conditions in all cases: protein: recombinant; tags: N-terminal GST; dsDNA, one strand shown
# FLI1 = target: T1, FLI1 (Homo sapiens, UniProt Q01543 1-452)
# T1 sequence: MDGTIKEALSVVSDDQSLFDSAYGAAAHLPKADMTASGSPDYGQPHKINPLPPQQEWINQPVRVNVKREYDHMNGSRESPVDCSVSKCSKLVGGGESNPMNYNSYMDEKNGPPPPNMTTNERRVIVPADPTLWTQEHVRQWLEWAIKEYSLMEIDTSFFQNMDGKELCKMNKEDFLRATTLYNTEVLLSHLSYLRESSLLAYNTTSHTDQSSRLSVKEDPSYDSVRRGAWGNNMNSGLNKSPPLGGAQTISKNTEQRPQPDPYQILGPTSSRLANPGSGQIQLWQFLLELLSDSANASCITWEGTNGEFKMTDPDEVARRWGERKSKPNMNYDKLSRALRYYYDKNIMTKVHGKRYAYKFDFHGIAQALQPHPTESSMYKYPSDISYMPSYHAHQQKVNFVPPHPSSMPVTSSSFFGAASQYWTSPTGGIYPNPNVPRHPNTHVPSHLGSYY
# How it was run: (§1)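 Binding signal is each hexamer's read frequency for a factor divided by its frequency in the tag-only sample. The factors were GST-fused human transcription factors from yeast, captured on glutathione beads, DNA-barcoded and pooled with that sample. Pools were incubated with 200 nmole of a random double-stranded 16-mer DNA library in Tris/NaCl/DTT/glycerol buffer at room temperature for 30 min, then washed, crosslinked with 0.1% formaldehyde, proximity-ligated with BsaI/T4 ligase (1 h, 37 °C), PCR-amplified and sequenced on an Illumina NextSeq500.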
# ELK1 = target: T2, ELK1 (Homo sapiens, UniProt P19419 1-428)
# T2 sequence: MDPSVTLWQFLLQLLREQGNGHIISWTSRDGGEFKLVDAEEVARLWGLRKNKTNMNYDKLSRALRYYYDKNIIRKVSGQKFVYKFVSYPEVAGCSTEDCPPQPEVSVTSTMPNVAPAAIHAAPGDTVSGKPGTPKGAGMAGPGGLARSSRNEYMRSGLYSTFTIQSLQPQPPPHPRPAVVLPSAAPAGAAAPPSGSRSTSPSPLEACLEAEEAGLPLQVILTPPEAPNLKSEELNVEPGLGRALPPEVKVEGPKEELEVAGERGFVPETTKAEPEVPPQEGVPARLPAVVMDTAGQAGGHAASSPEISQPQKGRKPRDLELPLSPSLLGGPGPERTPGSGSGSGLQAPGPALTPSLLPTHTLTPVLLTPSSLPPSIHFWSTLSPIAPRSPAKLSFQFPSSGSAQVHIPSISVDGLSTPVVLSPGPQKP
# How it was run: as §1
# ERG = target: T3, ERG (Homo sapiens, UniProt P11308 1-479)
# T3 sequence: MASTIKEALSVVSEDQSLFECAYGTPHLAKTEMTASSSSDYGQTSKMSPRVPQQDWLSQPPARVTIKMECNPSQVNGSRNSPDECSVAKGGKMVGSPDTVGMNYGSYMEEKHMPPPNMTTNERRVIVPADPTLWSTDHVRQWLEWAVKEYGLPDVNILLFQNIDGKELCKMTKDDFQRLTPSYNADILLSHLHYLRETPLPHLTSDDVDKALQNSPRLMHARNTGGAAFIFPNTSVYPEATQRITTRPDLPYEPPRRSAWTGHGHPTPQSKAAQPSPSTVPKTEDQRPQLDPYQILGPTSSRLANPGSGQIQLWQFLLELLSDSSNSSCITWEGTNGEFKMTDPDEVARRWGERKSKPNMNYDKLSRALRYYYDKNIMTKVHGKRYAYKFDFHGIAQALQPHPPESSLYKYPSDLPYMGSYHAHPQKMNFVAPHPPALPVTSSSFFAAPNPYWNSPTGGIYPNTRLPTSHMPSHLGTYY
# How it was run: as §1
# ELF1 = ELF1 (Homo sapiens, UniProt P32519 1-619)
# How it was run: as §1
# EHF = target: T4, EHF (Homo sapiens, UniProt Q9NZC4 1-300)
# T4 sequence: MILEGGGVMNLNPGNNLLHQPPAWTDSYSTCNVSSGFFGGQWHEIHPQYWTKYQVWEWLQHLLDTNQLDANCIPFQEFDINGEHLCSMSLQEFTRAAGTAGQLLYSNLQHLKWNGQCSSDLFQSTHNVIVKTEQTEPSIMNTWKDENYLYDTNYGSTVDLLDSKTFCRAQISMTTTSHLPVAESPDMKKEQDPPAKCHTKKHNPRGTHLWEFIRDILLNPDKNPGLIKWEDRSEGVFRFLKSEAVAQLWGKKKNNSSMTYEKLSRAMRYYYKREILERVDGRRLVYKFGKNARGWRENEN
# How it was run: as §1
# ELK3 = target: T5, ELK3 (Homo sapiens, UniProt P41970 1-407)
# T5 sequence: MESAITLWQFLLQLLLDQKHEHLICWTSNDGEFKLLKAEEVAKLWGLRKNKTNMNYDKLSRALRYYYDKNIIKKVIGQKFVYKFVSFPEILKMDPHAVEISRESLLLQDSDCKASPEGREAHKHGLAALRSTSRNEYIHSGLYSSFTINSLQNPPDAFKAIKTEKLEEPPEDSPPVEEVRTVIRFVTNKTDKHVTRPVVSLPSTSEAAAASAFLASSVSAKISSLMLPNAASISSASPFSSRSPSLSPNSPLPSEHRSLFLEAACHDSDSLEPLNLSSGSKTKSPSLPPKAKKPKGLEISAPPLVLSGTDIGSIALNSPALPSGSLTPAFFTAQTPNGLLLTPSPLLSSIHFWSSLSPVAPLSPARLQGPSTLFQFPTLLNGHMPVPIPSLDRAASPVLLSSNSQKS
# How it was run: as §1
# FEV = target: T6, FEV (Homo sapiens, UniProt Q99581 1-238)
# T6 sequence: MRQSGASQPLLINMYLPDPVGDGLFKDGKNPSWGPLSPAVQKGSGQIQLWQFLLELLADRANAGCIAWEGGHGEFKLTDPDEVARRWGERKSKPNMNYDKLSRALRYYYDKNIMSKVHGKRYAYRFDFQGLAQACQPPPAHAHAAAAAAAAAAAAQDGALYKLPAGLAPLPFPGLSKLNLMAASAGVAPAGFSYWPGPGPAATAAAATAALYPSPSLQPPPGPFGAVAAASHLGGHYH
# How it was run: as §1
# ETV1 = ETV1 (Homo sapiens, UniProt P50549 1-477)
# How it was run: as §1
# ERF = target: T7, ERF (Homo sapiens, UniProt P50548 1-548)
# T7 sequence: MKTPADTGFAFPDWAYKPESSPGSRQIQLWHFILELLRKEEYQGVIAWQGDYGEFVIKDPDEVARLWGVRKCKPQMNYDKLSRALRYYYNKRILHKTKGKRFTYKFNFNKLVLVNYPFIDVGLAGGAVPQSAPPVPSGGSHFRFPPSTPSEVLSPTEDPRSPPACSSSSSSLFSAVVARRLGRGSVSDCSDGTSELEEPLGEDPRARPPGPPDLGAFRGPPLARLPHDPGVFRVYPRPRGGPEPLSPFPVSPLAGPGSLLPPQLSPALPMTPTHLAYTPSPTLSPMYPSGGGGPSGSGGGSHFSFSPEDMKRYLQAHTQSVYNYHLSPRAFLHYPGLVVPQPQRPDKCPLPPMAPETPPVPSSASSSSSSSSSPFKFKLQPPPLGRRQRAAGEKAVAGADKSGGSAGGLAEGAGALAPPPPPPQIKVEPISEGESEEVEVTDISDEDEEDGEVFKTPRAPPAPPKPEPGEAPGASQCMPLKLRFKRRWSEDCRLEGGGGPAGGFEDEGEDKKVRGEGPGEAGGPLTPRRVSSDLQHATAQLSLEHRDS
# How it was run: as §1
# ETV3L = target: T8, ETV3L (Homo sapiens, UniProt Q6ZN32 1-361)
# T8 sequence: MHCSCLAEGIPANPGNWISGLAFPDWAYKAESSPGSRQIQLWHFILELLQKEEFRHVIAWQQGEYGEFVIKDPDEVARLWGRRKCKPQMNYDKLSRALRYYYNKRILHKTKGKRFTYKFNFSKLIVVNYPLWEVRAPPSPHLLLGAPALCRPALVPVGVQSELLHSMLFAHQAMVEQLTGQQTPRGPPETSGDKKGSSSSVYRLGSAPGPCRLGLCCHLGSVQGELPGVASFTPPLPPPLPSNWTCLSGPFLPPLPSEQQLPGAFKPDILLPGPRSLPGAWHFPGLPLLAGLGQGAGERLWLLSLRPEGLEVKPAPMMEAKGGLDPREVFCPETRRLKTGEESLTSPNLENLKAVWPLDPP
# How it was run: as §1
# ETS2 = target: T9, ETS2 (Homo sapiens, UniProt P15036 1-469)
# T9 sequence: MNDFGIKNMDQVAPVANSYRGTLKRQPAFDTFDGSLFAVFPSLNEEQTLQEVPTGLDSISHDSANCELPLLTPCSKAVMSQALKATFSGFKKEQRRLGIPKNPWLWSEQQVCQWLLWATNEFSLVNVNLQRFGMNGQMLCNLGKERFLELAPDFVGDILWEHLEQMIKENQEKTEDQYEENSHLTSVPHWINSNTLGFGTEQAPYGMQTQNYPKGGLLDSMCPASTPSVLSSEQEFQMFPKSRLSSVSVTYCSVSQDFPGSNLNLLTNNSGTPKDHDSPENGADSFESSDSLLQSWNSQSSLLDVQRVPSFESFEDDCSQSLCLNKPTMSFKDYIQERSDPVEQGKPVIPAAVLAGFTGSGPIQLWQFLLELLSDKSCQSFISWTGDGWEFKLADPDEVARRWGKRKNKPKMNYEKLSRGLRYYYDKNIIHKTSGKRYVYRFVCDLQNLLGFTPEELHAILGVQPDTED
# How it was run: as §1
# ELF5 = target: T10, ELF5 (Homo sapiens, UniProt Q9UKW6-2 1-255)
# T10 sequence: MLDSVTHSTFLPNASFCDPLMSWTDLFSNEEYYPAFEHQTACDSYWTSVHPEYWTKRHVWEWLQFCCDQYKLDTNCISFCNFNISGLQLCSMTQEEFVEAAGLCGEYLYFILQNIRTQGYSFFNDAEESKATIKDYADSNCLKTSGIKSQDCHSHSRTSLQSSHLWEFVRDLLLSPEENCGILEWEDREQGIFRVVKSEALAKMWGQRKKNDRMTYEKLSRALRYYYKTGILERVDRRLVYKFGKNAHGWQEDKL
# How it was run: as §1
# ETV3 = target: T11, ETV3 (Homo sapiens, UniProt P41162-2 1-143)
# T11 sequence: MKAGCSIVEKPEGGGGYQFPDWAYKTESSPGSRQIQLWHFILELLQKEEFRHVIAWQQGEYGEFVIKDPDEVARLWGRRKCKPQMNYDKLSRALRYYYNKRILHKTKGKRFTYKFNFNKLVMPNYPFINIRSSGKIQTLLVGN
# How it was run: as §1
# Chain of ETV1 (P50549 whole entry): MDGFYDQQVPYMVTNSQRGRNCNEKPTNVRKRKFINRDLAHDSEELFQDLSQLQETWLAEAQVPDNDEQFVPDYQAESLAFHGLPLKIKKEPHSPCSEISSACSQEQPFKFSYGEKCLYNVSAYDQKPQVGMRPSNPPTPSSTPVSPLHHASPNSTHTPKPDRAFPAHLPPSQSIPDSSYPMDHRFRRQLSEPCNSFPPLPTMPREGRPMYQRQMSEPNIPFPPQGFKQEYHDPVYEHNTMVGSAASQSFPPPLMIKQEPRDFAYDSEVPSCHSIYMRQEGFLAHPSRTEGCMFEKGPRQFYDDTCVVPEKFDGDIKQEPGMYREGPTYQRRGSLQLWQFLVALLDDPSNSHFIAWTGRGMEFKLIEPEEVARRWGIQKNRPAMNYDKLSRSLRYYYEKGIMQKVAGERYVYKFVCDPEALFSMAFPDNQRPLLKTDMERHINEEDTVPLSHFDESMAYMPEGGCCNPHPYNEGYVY
# Chain of ELF1 (P32519 whole entry): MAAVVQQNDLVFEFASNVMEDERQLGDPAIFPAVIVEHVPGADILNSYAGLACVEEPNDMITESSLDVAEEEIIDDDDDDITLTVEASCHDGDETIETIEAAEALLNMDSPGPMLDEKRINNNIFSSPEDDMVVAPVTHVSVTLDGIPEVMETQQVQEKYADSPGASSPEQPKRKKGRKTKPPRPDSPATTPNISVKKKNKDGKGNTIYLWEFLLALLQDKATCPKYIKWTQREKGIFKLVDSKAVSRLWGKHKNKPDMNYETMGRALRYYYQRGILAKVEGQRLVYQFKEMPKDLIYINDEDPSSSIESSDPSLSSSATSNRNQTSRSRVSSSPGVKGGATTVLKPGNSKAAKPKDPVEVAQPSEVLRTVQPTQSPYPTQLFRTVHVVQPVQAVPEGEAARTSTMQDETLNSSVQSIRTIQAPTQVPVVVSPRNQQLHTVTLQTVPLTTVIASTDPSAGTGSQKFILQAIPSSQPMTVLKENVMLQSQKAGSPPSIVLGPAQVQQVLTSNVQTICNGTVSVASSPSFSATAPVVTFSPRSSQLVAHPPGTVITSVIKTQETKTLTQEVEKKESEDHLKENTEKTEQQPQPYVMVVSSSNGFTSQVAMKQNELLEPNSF
sequence,measurement,setting,value
CGCACA,binding signal,FLI1,"1.01 fold enrichment (6-mer frequency, TF over GST control)"
same,binding signal,ELK1,"1.08 fold enrichment (6-mer frequency, TF over GST control)"
same,binding signal,ERG,"1.02 fold enrichment (6-mer frequency, TF over GST control)"
same,binding signal,ELF1,"1.05 fold enrichment (6-mer frequency, TF over GST control)"
same,binding signal,EHF,"1.03 fold enrichment (6-mer frequency, TF over GST control)"
same,binding signal,ELK3,"1.02 fold enrichment (6-mer frequency, TF over GST control)"
same,binding signal,FEV,"1.02 fold enrichment (6-mer frequency, TF over GST control)"
same,binding signal,ETV1,"1.01 fold enrichment (6-mer frequency, TF over GST control)"
same,binding signal,ERF,"1.07 fold enrichment (6-mer frequency, TF over GST control)"
same,binding signal,ETV3L,"1.04 fold enrichment (6-mer frequency, TF over GST control)"
same,binding signal,ETS2,"1.04 fold enrichment (6-mer frequency, TF over GST control)"
same,binding signal,ELF5,"1.04 fold enrichment (6-mer frequency, TF over GST control)"
same,binding signal,ETV3,"1.03 fold enrichment (6-mer frequency, TF over GST control)"
